According to PubChem BioAssay AID463215 (Sanford-Burnham Center for Chemical Genomics, 2010):
The whole screen tested about 4,600 compounds, of which about 2,900 (63%) were called active. So high a share suggests a set chosen from earlier hits. The list is a sample of the results. A number with no mark means an inactive call.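 How the source made its calls: active means inhibition of yeast growth at or above a set limit in either of two replicates at 10 µM; inactive means the rest.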

Assay: TIM10 isogenic control strain growth inhibition – single concentration, luminescence, S. cerevisiae, counter-screen for tim10-1 synthetic lethality project, confirmation (AID 463215);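 further: isogenic wild-type TIM10 control yeast grown in succinate dextrose medium; this counterscreen used the strain with wild-type TIM10; 0% = yeast with DMSO and 100% = medium wells lacking yeast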
Settings: BacTiter-Glo luminescence, 24 h, at 10 µM, stronger effect = higher value

SMILES	inhibition
O=C(Nc1ccc(NC(=O)c2cccs2)cn1)c1ccco1	32.2% (active)
COc1ccc(NC(=O)/C(Cl)=C(/Cl)S(=O)Cc2ccc(C)cc2)cn1 (stereo unspecified)	88% (active)
COc1ccc(OC)c2sc(NC(=O)C3COc4ccccc4O3)nc12 (stereo unspecified)	34.8% (active)
COc1ccc(CS(=O)/C(Cl)=C(/Cl)C(=O)Nc2ccc(OC)nc2)cc1 (stereo unspecified)	78.3% (active)
Cc1cc(Nc2ccccc2)n(C(=O)c2ccc(N)cc2)n1	57.5% (active)
CC1CCCC(C)N1C(=O)CN1CCN(c2nc(-c3ccc(F)cc3)cs2)CC1 (stereo unspecified)	39.2% (active)
O=C1c2ccccc2C(=O)c2c1cccc2N1CCN(Cc2ccccc2)CC1	34.2% (active)
COc1ccc(C(=O)O/N=C(\N)Cc2ccc(Cl)cc2Cl)cc1OC	86.7% (active)
O=C(Nc1ccc(C(F)(F)F)cc1)c1cccc(-n2cnnn2)c1	23.1%
CC(=NCc1ccc2c(c1)OCO2)C1=C(O)c2ccccc2C1=O	66.2% (active)
O=C(Nc1ccc(Br)cn1)c1ccc([N+](=O)[O-])o1	46.5% (active)
CC(C)NC(=O)/C(C#N)=C\c1ccc(N(C)C)c(Br)c1	46.6% (active)
COc1ccc(CNC(=O)/C(C#N)=C/c2cccc(OC)c2OC)cc1	80.8% (active)
CC1CC(=S)Nc2ccccc2N1Cc1ccccc1 (stereo unspecified)	-14.8%
Cc1nc(-c2ccc(Cl)cc2)sc1C(=O)CBr	52.6% (active)
O=C(O)CCCC(=O)Nc1ccccc1-n1ccnc1	-10.4%
CNC(=S)N/N=C/c1cn(Cc2ccc(C)cc2)c2ccccc12	53.4% (active)
Cc1cc(C)n(CC(O)CN(c2ccccc2)S(=O)(=O)c2ccc3ccccc3c2)n1 (stereo unspecified)	2.2%
O=C(Nc1cccc(S(=O)(=O)N2CCCC2)c1)c1cncc(Br)c1	-2.05%
CSC1=N/C(=C\C=C\c2cccs2)C(=O)S1	56.8% (active)
Cc1cccc(/C(N)=N/OC(=O)c2ccccc2Cl)c1	77.7% (active)
Cc1ccc2nc(-c3ccc(Br)cc3)cn2c1	38.8% (active)
COc1ccc2nc(N3CCN(C(=O)c4ccc([N+](=O)[O-])o4)CC3)sc2c1	82.2% (active)
O=[N+]([O-])c1ccccc1S(=O)(=O)Nc1cccc2cccnc12	19.5%

SMILES	inhibition
CCN1/C(=C\c2ccc3ccccc3[n+]2CC)Sc2cc(C)ccc21	78.1% (active)
N#C/C(=C\c1cccnc1)C(=O)Nc1ccc(SC(F)F)cc1	42.2% (active)
C=CCNC(=S)NNC(=O)COc1c(Cl)cc(Cl)cc1Cl	2.85%
Nc1ccccc1SC(C[N+](=O)[O-])c1ccccc1 (stereo unspecified)	53.5% (active)
S=C(NCc1ccc(Cl)cc1)NC12CC3CC(CC(C3)C1)C2	23.8%
O=C(Nc1ccc(Cl)c(Cl)c1)N1CC=C(c2ccccc2)CC1	33.3% (active)
Cc1ccc(-c2ccnc3nc(Sc4ncc(C(F)(F)F)cc4Cl)nn23)cc1	29.6%
Fc1cccc(Cl)c1CSc1ccc(-c2ccco2)nn1	35.9% (active)
COc1ccc(S(=O)(=O)N2CCN(C(C)C(=O)Nc3ccc(C(C)C)cc3)CC2)cc1 (stereo unspecified)	38.8% (active)
COc1nc(NC2CCCCC2)nc(N2CCCCCC2)n1	-15.7%
N#C/C(=C\c1ccccc1C(F)(F)F)C(=O)Nc1ccccc1F	46.9% (active)
Fc1ccccc1/C=C1\CCCC2=C1Nc1ncnn1C2c1ccccc1F (stereo unspecified)	26.4%
Cc1ccccc1-c1nc(C#N)c(NCc2ccco2)o1	11.5%
O=C(NCCc1ccc(F)cc1)c1ccc(S(=O)(=O)N2CCCCC2)cc1	53.5% (active)
O=[N+]([O-])c1ccc2c(c1)Nc1nc3ccccc3nc1N2	83.8% (active)
FC(F)(F)c1cccc(NC(=S)Nc2cccc(Cl)c2)c1	26.8%
O=C(NC(Nc1nc2ccc([N+](=O)[O-])cc2s1)(C(F)(F)F)C(F)(F)F)c1ccccc1	77.7% (active)
Cc1nc2sc(C(=O)c3ccccc3)c(N)c2c2c1CCCC2	23%
O=C(Nc1nc(-c2ccco2)c(-c2ccco2)s1)c1ccco1	39.9% (active)
C=CS(=O)c1sc(Cl)c(N2CCOCC2)c1[N+](=O)[O-] (stereo unspecified)	87.5% (active)
COc1ccccc1-c1n[nH]c2c1[C@H](C)CC[C@H]2C(C)C	50.2% (active)
c1ccc(-c2nc(NCc3ccco3)c3ccccc3n2)cc1	34% (active)
c1ccc(-c2nccc(-c3ccc(-n4cnc5ccccc54)cc3)n2)nc1	-3.75%
O=C(Nc1cccc(Cl)c1)OCc1ccccn1	41.4% (active)

SMILES	inhibition
CCCc1nc2c(c(=O)c3ccccc3n2C)c(=O)n1C1CCCCCC1	-18.1%
N#CC1(C#N)C(C(=O)C23CC4CC(CC(C4)C2)C3)C12CCOCC2 (stereo unspecified)	26.6%
COc1cccc(CNc2nc(C(F)(F)F)nc3ccccc23)c1	27.1%
OC(CNCC1CCCO1)Cn1c2ccc(Br)cc2c2cc(Br)ccc21 (stereo unspecified)	51.4% (active)
CCOC(=O)C1Sc2[nH]c(=O)sc2C(c2ccc(Cl)cc2)C1C(=O)OCC (stereo unspecified)	48.2% (active)
Cc1ccc(-c2ccc(/C=C(\C#N)C(N)=S)o2)c([N+](=O)[O-])c1	54.1% (active)
COc1cc(Br)cc(/C=N/c2ncn[nH]2)c1O	35% (active)
COc1ccc2c(c1)cc1n2CCN=C1NN	51.4% (active)
Cc1cc(C)cc(NC(=S)NCCc2c[nH]c3ccccc23)c1	-10.2%
COc1cc(NC(=O)c2cccs2)ccc1NC(=O)c1ccccc1Cl	5.7%
Cn1c(-c2sccc2OCc2cccc(C(F)(F)F)c2)n[nH]c1=S	34.8% (active)
O=C(NCc1ccc2c(c1)OCO2)c1c(O)nc2sccn2c1=O	27.8%
Cc1nc(-c2ccc(NC(=O)c3cccs3)cc2)cs1	-32.7%
CCN(CC)CCN(C(=O)c1ccc(S(=O)(=O)N2CCOCC2)cc1)c1nc2cc3c(cc2s1)OCCO3	28.1%
COc1ccc(C(=O)COC(=O)c2ccc([N+](=O)[O-])s2)cc1OC	81.8% (active)
O=C(Nc1nnc(SCc2c(Cl)cccc2Cl)s1)C1CCCO1 (stereo unspecified)	41% (active)
COC(=O)c1sccc1NS(=O)(=O)c1ccc(F)cc1F	42.8% (active)
C[C@@H]1C(c2ccc(F)cc2)=NN(c2ccc(Br)cc2)[C@H]1C(=O)N1CCOC1=O	52.1% (active)
c1ccc(C2=Nc3cccc4cccc(c34)N2)cc1	-39.8%
COc1cc(/C=N/NC(=O)c2ccccc2)ccc1OS(=O)(=O)c1ccccc1	17.2%
Cc1oc2c(c1C(=O)N1CCOCC1)C(=O)c1ccccc1C2=O	22.8%
O=[N+]([O-])c1ccc(C=Nc2ccc(Cl)cc2Cl)s1	44.1% (active)
Cc1cccc(NC(=S)NCc2ccc3[nH]c4c(c3c2)CCCC4)c1	34.5% (active)
